# Source: PubChem BioAssay
# In the library only some 4.2% were active in any assay of this set; here they are far more common.
# ssDAF12 agonist – activates DAF-12 receptor from parasite S. stercoralis. HEK293 ssDAF-12/GRIP1 lit1-tk-luc reporter, luminescence; % of 3 µM dafachronic acid response. AID 652126. 1% of 370,000 active. activation, % at 6.8 µM;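 active = activation above the mean over all tested compounds plus 3 SD, cut at about 0.9% in these data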;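 also: 0% = DMSO-only wells and 100% = 3 µM delta7-dafachronic acid wells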
# hgDAF12 agonist – hgDAF-12 agonism, primary luciferase screen. activation, % at 6.8 µM. 1.8% of 370,000 active. HEK293 GAL4-hgDAF12 UAS-luciferase reporter, agonist luminescence; normalized to butyrate control. AID 687014;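 active = activation above a cutoff set at the mean of all screened compounds plus 3 SD, cut at about 10% in these data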;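 also: 0% = DMSO wells and 100% = sodium butyrate wells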
# DAX1 inh – DAX1 (NR0B1) inhibition, primary screen | 1.1% of 370,000 active | inhibition, % at 6.8 µM | HEK293T StAR-luciferase reporter, SF-1/DAX-1 repression relief;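 active = inhibition above the mean over all tested compounds plus 3 SD, cut at about 3.6% in these data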;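 also: 0% = DAX-1 cells with DMSO and 100% = cells lacking DAX-1 with DMSO; higher inhibition means more luminescence from relief of DAX-1 repression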
# hcDAF12 agonist – activators of H. contortus DAF-12 nuclear receptor; HEK293 hcDAF-12 lit1-tk-luc reporter, luminescence; 0% DMSO, 100% Δ7-dafachronic acid; activation, % at 6.8 µM; 1.4% of 370,000 active; AID 652067;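 active = activation above the mean of all tested compounds plus 3 SD, cut at about 5.5% in these data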;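 also: 100% = response to 3 µM Δ7-dafachronic acid high control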
# SMARCA2 activ – SMARCA2 function activation, primary screen; MG213 cells, MMTV-luciferase reporter, dexamethasone, overnight; activation, % at 9.1 µM; 1% of 370,000 active; AID 652017; in the data active = activation above about 7.8%;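 also: 0% = vehicle wells and 100% = reference activator wells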
# SMARCA2 conf – SMARCA2 activation, confirmation screen | shares compounds with SMARCA2 activ | MG213 cells, MMTV-luciferase with dexamethasone, luminescence, overnight; MG213 cells expressing E1A, Rb sequestered; DMSO wells 0%, reference activator 100% | activation, % at 9.1 µM | 30% of 3,500 active | AID 652260;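 active = activation above its plate's cutoff, the mean activation of tested wells plus 3 SD, cut at about 7.9% in these data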
# VP16 Luc act – counter-screen for SMARCA2 activators: GAL4-VP16 luciferase reporter activation. HEK293 GAL4-VP16 pG5luc reporter, luciferase luminescence; scaled: DMSO wells 0%, SAHA wells 100%. 41% of 3,500 active. AID 686939. activation, % at 9.1 µM. shares compounds with SMARCA2 activ;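 active = activation above the solvent-only control well mean plus 3 SD, averaged across control plates, cut at about 5.2% in these data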
# LXRb hcDAF ctr – LXR-beta agonism as hcDAF-12 counter-screen | activation, % at 6.8 µM | 3,400 tested, under 10 active | HEK293 Gal4-LXR tk-luc reporter, luminescence, 24 h; normalized: DMSO 0%, positive control 100% | shares compounds with hcDAF12 agonist;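 active = mean percent activation of the reporter above a cutoff set as the average over tested compounds plus their standard deviation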
# Target sequence (P55055 whole entry, looked up, the tested form may be a part): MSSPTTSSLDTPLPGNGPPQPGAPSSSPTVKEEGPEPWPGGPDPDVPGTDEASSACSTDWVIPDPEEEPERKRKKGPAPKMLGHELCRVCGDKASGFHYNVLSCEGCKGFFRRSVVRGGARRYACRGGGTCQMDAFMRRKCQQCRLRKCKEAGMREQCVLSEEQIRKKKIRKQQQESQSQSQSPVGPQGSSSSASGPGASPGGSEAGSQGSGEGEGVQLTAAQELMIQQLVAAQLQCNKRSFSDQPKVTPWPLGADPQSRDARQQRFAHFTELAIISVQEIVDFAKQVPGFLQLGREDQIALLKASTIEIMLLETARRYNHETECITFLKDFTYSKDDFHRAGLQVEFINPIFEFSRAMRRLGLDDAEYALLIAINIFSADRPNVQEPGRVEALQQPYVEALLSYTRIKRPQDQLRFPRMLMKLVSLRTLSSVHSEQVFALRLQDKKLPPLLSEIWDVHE
# hcDAF12 ag – confirmation of H. contortus DAF-12 agonists. AID 743032. HEK293 hcDAF-12 lit1-tk-luc reporter, luminescence; % of Δ7-dafachronic acid response. activation, % at 6.8 µM. shares compounds with hcDAF12 agonist. 61% of 3,400 active;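 active = mean activation across triplicate tests above the threshold derived from the earlier primary screen, cut at about 5.5% in these data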;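 also: 0% = DMSO only wells and 100% = 3 µM Δ7-dafachronic acid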
# hgDAF12 conf – confirmation of H. glycines DAF-12 agonists. shares compounds with hgDAF12 agonist. HEK293 GAL4-hgDAF12 luciferase reporter, agonist mode; percent of butyrate response. activation, % at 6.8 µM. 80% of 3,300 active;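 active = mean activation over triplicate wells above the hit cutoff derived from the earlier primary screen, cut at about 11% in these data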;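 also: 0% = DMSO low control and 100% = 2 mM sodium butyrate high control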
# LXRb DAF12 ctr – LXR-beta agonism as DAF-12 counter-screen. shares compounds with hgDAF12 agonist. HEK293 Gal4-LXR luciferase reporter, 24 h. activation, % at 6.8 µM. 3,300 tested, under 10 active. AID 743051;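 active = mean activation of the triplicate above a set limit carried over from the primary screen, none filed active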
# * hit, by the source's call; x = not tested or not shown; ! = a repeat was not active.
SMILES,ssDAF12 agonist,hgDAF12 agonist,DAX1 inh,hcDAF12 agonist,SMARCA2 activ,SMARCA2 conf,VP16 Luc act,LXRb hcDAF ctr,hcDAF12 ag,others
COc1ccc(NC(=O)C2c3ccccc3OCC(=O)N2Cc2ccc3c(c2)OCO3)cc1 (stereo unspecified),-1,2,2,1,1,x,x,x,x,
O=C(Nc1cccc(O)c1)c1c(O)c2ccccc2[nH]c1=O,3.9*,13*,2,14*,10*,7,9.3*,2,15*,hgDAF12 conf=24*;LXRb DAF12 ctr=1
CCCCNC(=O)C[C@@H]1C(=O)N(CCc2ccc(Cl)cc2)C2=CCCCC[C@]21C(=O)OC,-1,-1,-1,0,-1,x,x,x,x,
Cc1ccc(C(=O)Cn2cncn2)cc1,-2,2,0,0,10*,-2,0,x,x,
Cc1cccc(-c2nnc(SCc3cccc4ccccc34)n2-c2ccc(Cl)cc2)c1,-2,-4,-3,-3,-7,x,x,x,x,
COc1ccc(-c2cc(C(=O)NCc3ccc(F)cc3)[nH]n2)c(C)c1,-1,0,0,-1,-3,x,x,x,x,
Cc1ccc(Nc2nnc(SCC3CCCCO3)s2)cc1 (stereo unspecified),0,4,0,4,1,x,x,x,x,
O=C1C(C=NCCCN2CCCC2=O)=C(O)c2ccccc21,0,19*,2,4,8.5*,7,5.7*,x,x,hgDAF12 conf=7;LXRb DAF12 ctr=0
CCOC(=O)c1cc2ccc3ccccc3c2oc1=O,-1,2,0,-1,0,x,x,x,x,
C(=C\n1nnc2ccccc21)/c1ccccn1,1.2*,19*,3,8.4*,8.7*,8,10*,2,7.5*,hgDAF12 conf=24*;LXRb DAF12 ctr=1
COc1ccccc1NS(=O)(=O)c1cccc(NC(=O)c2cc3ccccc3oc2=O)c1,0,16*,3,5,8.1*,4,9.5*,x,x,hgDAF12 conf=13*;LXRb DAF12 ctr=0
COC(=O)[C@]12CCCCC=C1N(CCc1ccc(OC)c(OC)c1)C(=O)[C@H](CC(=O)NCC13CC4CC(CC(C4)C1)C3)C2,-1,-4,1,-3,-4,x,x,x,x,
Cc1ccccc1CN1CCCCC(NC(=O)c2c(F)cccc2F)C1=O (stereo unspecified),-1,-2,-2,-4,-3,x,x,x,x,
COC(=O)c1cc(-c2cnc(OC)nc2OC)c(=O)n2c1CCC2,-1,-3,-1,2,-2,x,x,x,x,
CC1CCCCN1C(=O)CSc1nnc(-c2ccccc2O)o1 (stereo unspecified),1.7*,16*,2,15*,8.9*,2,10*,1,20*,
O=C(Nc1ccc(N2CCOCC2)cc1)c1nc2ccccc2s1,0,18*,4.3*,4,12*,8.5*,12*,x,x,hgDAF12 conf=15*;LXRb DAF12 ctr=1
Cc1cc2cc(OCc3ccccc3)ccc2n1C,0,6,1,6.7*,13*,4,8.1*,1,4,
CC(=O)c1ccc(NC(=O)/C(Cl)=C/c2ccccc2)cc1,0,17*,3,4,9.7*,13*,12*,x,x,hgDAF12 conf=12*;LXRb DAF12 ctr=1
CCC(C)(C)C1CCC2(CC1)NC(=O)N(CC(=O)NCCc1c[nH]c3ccccc13)C2=O (stereo unspecified),0,5,0,6.8*,8.1*,3,2,0,3,
O=c1c2ccccc2sc2ccc(NCCCN3CCOCC3)cc12,-1,7,1,0,7,x,x,x,x,
CC1S/C(=N/N=C2CCCCC2)NC1=O (stereo unspecified),-1,1,1,1,3,x,x,x,x,
COc1ccccc1C(=O)Nc1ccc2c(c1)OCCO2,1,14*,2,6.8*,8.1*,7,11*,1,6.6*,hgDAF12 conf=14*;LXRb DAF12 ctr=1
O=C(Cc1ccccc1)N/N=C/C=C/c1ccccc1[N+](=O)[O-],-1,2,0,-2,-1,x,x,x,x,
c1ccc(Nc2nc3ccccc3o2)cc1,0.9*,14*,3,8.1*,13*,6,8.4*,1,8.3*,hgDAF12 conf=21*;LXRb DAF12 ctr=1
Cc1cc(C(=O)N(C)CC2CCCN(CCc3ccc(F)cc3)C2)c(C)o1 (stereo unspecified),-1,0,-1,-2,3,x,x,x,x,
SMILES,ssDAF12 agonist,hgDAF12 agonist,DAX1 inh,hcDAF12 agonist,SMARCA2 activ,SMARCA2 conf,VP16 Luc act,LXRb hcDAF ctr,hcDAF12 ag,others
CN[C@H]1C[C@H]2c3cc(-c4ccccc4C)ccc3CCN2C[C@H]1[C@H](C)O,-2,3,-1,1,9.6*,-5,-1,x,x,
N#CC1(c2ccc(NC(=O)c3ccccc3F)cc2)CCCC1,0,23*,3,6.9*,9.5*,9.3*,8.6*,2,6.6*,
CSc1nc(N)n2nc(C)cc2n1,-1,-2,0,0,-1,x,x,x,x,
Cc1ccc(/C=C\c2nccc3c2[nH]c2ccccc23)cc1,1,15*,4.5*,4,10*,8,8.1*,x,x,hgDAF12 conf=8;LXRb DAF12 ctr=0
CSCC[C@@H](C(=O)Nc1ccc2c(c1)OCCO2)N1Cc2ccccc2C1=O,-1,-2,-1,0,-3,x,x,x,x,
COc1cccc(NC(=O)/C=C/c2ccccc2[N+](=O)[O-])c1,0,16*,3,5,10*,8.8*,15*,x,x,hgDAF12 conf=16*;LXRb DAF12 ctr=1
O=C(CCCc1ccncc1)c1ccccc1,0,13*,1,1,8.2*,3,6.9*,x,x,hgDAF12 conf=9;LXRb DAF12 ctr=0
N#C[C@H](N)[C@H]1O[C@@H](n2ccc(=O)[nH]c2=O)[C@H](O)[C@@H]1O,-1,0,1,1,-6,x,x,x,x,
c1ccc2[nH]c(-c3ccnc4ccccc34)nc2c1,-1,6,1,6.7*!,11*!,5,3,0,7.9*,
COC(=O)[C@]12C[C@H](CC(=O)NCc3cccc4ccccc34)C(=O)N(Cc3ccc4c(c3)OCO4)C1=C[C@H](C(C)(C)C)O[C@@H]2C,-1,0,0,1,-4,x,x,x,x,
